Screening results from PubChem.
Sampled rows, rich in hits. Any-hit rate of the full collection: about 28%.
CYP2C9 inhib: human CYP2C9 inhibition | CYP2C9 Supersomes, luciferin-H conversion, luminescence | inhibition, % at 5 µM | actives 20% (n = 96,000) | P11712;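 active = blocking of liver enzyme CYP2C9 beyond about 50% at 5 µM, limit read from the data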
Mac1 fbg enh: increases human CD11b/CD18 adhesion to fibrinogen; K562 CD11b/CD18 adhesion to fibrinogen, ATPlite luminescence; activation, % at 10 µM; actives 0.07% (n = 93,000);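 active = 10 µM primary screen giving 50% or more activity, confirmed by 40% or more on retest at that dose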
CYP2C19 inhib: human CYP2C19 inhibition. CYP2C19 Supersomes, luciferin-H EGE luminescence, 30 min. P33261. inhibition, % at 5 µM. actives 21% (n = 96,000);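 active = CYP2C19 inhibition above a set limit at 5 µM in the primary screen, cut at about 50% in these data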
Target sequence (P33261 whole entry, looked up): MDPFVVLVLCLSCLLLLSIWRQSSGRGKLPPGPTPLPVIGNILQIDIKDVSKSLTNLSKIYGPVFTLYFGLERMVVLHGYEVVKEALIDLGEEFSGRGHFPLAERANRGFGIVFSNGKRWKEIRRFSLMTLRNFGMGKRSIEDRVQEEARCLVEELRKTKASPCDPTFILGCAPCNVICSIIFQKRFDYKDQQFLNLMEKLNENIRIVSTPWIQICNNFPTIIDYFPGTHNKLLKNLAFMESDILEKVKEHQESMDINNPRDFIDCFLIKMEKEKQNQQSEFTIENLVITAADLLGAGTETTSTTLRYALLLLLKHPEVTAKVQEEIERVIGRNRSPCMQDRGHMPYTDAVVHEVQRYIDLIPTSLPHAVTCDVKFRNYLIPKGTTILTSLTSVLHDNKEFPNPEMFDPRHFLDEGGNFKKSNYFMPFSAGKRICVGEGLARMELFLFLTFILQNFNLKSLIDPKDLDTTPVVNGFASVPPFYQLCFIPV
CYP2C19 activ: cytochrome P450 2C19 (human) activation; P33261; recombinant CYP2C19, luciferin-H EGE luminescence; stronger effect = higher value; 0 = fully inhibited enzyme, 1 = untreated enzyme; activation factor at 5 µM; 96,000 tested, under 10 active; AID 1025;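 active = activation factor of at least 2 at 5 µM in the primary screen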
CD11b adhes inh: CD11b/CD18-fibrinogen binding inhibition | P05107+P11215 | K562 CD11b/CD18 adhesion to fibrinogen, ATPlite luminescence; Mn2+ added to activate the integrin | inhibition, % at 10 µM | actives 0.54% (n = 93,000);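 active = primary inhibition of 50% or more at 10 µM, then 40% or more on retest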
CYP2C9 activ: increases human cytochrome P450 2C9 activity; AID 1024; activation factor at 5 µM; recombinant CYP2C9, luciferin-H conversion, luminescence; stronger effect = higher value; factor 1 = untreated enzyme, 0 = blocked; actives 1.4% (n = 96,000); P11712;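 active = activation factor of 2 or more for CYP2C9 at a 5 µM dose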
Each line names hits and unclear results; the compound was inactive in the other large screens.

CC(NC(=O)OCc1ccccc1)C(=O)N1CC(O)CC1C(=O)O (centres undefined)	none
CCOC(=O)c1cc2sccc2n1CC(=O)OC(C)C	CYP2C9 inhib 88.3, CYP2C19 inhib 96.6
Cn1c(SCc2ccc3c(c2)OCO3)nnc1-c1ccccc1	CYP2C19 inhib 98
O=C1c2oc3ccccc3c(=O)c2C(c2cccc(F)c2)N1CCCO (centres undefined)	CYP2C19 inhib 50
O=S(=O)(c1ccccc1Cl)N1CCC(O)(c2ccc3c(c2)OCO3)CC1	CYP2C19 inhib 97
CCc1c(O)nc2sc3ccccc3n2c1=O	none
CCOC(=O)CN1C(c2ccc(O)cc2)Nc2ccc(Br)cc2C1c1ccccc1 (centres undefined)	none (no result: CYP2C9 inhib, CYP2C19 inhib, CYP2C19 activ, CYP2C9 activ)
O=C(CS(=O)c1cccc(C(F)(F)F)c1)Nc1ccccc1Cl (centres undefined)	CYP2C19 inhib 54.9, CYP2C9 activ 3.3 (no result: Mac1 fbg enh, CD11b adhes inh)
Cc1ccc(-c2nn(Cc3ccccc3)cc2/C=C/C(=O)O)cc1C	CYP2C19 inhib 75.8
COc1ccc(/C=N/n2c(SC)nnc2-c2ccccc2)c(OC)c1OC	CYP2C9 inhib 67, CYP2C19 inhib 79
Cc1ccc(C(=O)CN2/C(=C(\O)c3ccccc3)C(=O)c3ccccc3S2(=O)=O)c(C)c1	CYP2C9 inhib 69.3
Cc1oc2c(c1C(=O)Nc1ccc(C(=O)O)cc1)CCCC2	none
Nn1c(SCC(=O)Nc2ccc3c(c2)OCO3)nnc1-c1ccccc1	CYP2C9 inhib 50.6
COCCNC(=O)C1CC(c2cccc([N+](=O)[O-])c2)=NO1 (centres undefined)	none
O=C(Nc1ccccc1SCC1CSc2nc3ccccc3c(=O)n21)c1cccc(Cl)c1 (centres undefined)	none
CCCCc1ccc(N2C(=O)[C@@H]3C(CC(N)=O)NC4(C(=O)Nc5ccc(F)cc54)[C@@H]3C2=O)cc1 (some centres undefined)	none
CC(C)Cn1c(SCC#N)nc2ccccc2c1=O	none
CCCCSc1nnc(CNC(=O)C23CC4CC(CC(C4)C2)C3)n1Cc1ccccc1	none (no result: CYP2C9 inhib, CYP2C19 inhib, CYP2C19 activ, CYP2C9 activ)
CCOC(=O)C1CCN(CC(O)COc2ccc(C(C)(C)C)cc2)CC1 (centres undefined)	CYP2C19 inhib 56
Cc1cc(C)c(C#N)c(SCCS(=O)(=O)Cc2ccc(Cl)cc2)n1	none
O=C(CCCn1c(=S)[nH]c2cc3c(cc2c1=O)OCO3)N1CCN(c2ccccc2)CC1	CYP2C9 inhib 80
C=CCNC(=O)/C(C#N)=C\c1cc(Cl)c(O)c(OCC)c1	none (no result: CYP2C9 inhib, CYP2C19 inhib, CYP2C19 activ, CYP2C9 activ)
CC(C)(C)c1csc(NC(=O)Cn2cnc3ccccc3c2=O)n1	none
COc1cc2c(C(=O)NCc3ccccn3)cn(CC(C)C)c(=O)c2cc1OC	none
Cc1[nH]n(-c2ccccc2)c(=O)c1/C=N/O	none (no result: Mac1 fbg enh, CD11b adhes inh)
COc1ccc(C(c2nnnn2C2CCCC2)N2CCc3ccccc3C2)cc1OC (centres undefined)	none
Cn1cc(/C(Cc2ccccc2)=N\O)c2ccccc21	CYP2C19 inhib 58.6
Cc1ccccc1CSc1nnc(C)c(=O)[nH]1	CYP2C9 inhib 63
CN(C)S(=O)(=O)c1cccc(NC(=S)Nc2cc(Cl)cc(Cl)c2)c1	CD11b adhes inh 100.5
CCc1ccc(OC)c(S(=O)(=O)Nc2ccccc2C)c1	CYP2C9 inhib 73
CCOC(=O)c1c(Nc2nc(C)c(C(=O)NC)s2)sc(C)c1C	CYP2C9 inhib 65
CCOc1ccc(C(=O)c2ccc(OCC)c(N)c2)cc1N	CYP2C19 inhib 76
CCOc1ccc(-n2cc(C(=O)Nc3cccc(Cl)c3)c3cc(OC)c(OC)cc3c2=O)cc1	CYP2C9 inhib 59
O=C(NCC1CCCO1)c1c(O)c2c([nH]c1=O)CCCC2 (centres undefined)	none
Cc1cccc(NC(=O)CS(=O)(=O)c2c[nH]c3ccccc23)c1C	none
O=C1c2ccccc2C(=O)N1CCc1nc(-c2ccncc2)no1	CYP2C9 inhib 72, CYP2C19 inhib 97
CC(=O)n1nc(-c2ccco2)nc1N	none (no result: Mac1 fbg enh, CD11b adhes inh)
CC(C)CC(=O)Nc1nnc(SCC(=O)NCc2ccco2)s1	none (no result: CYP2C9 inhib, CYP2C19 inhib, CYP2C19 activ, CYP2C9 activ)
COc1ccccc1C(=O)N1CCC(C(=O)c2ccc(F)cc2)CC1	none
Cc1ccccc1N1C(=O)C(Cl)=C(N2CCCCCC2)C1=O	none
O=C(Cn1nnc(-c2ccccc2F)n1)Nc1ccc(S(=O)(=O)NC2CCCC2)cc1	none
CCOC(=O)C1C(=O)NC(SCC(=O)OC)=C(C#N)C1c1ccccc1OCC (centres undefined)	CYP2C19 inhib 68
CSc1snc(SCC(N)=O)c1C#N	none
CCCC1=NN(C(=O)Cc2ccc(OC)cc2)C(O)(C(F)(F)F)C1 (centres undefined)	none (no result: CYP2C9 inhib, CYP2C19 inhib, CYP2C19 activ, CYP2C9 activ)
